Experimental data from PubChem BioAssay AID624139 (Broad Institute, 2012).
The whole screen tested about 17,000 compounds, of which about 220 (1.3%) were called active.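 Rule for the calls: active = spot fluorescence over background significantly raised, with a chance value under 7% in all four replicate spots of the compound; inactive = the rest.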 The entries come from a sample that favours actives as a whole.

molecular target: Nuclear factor NF-kappa-B p105 subunit (Homo sapiens) (UniProt P19838); test: small molecules binding NF-kappa-B p105/p50 – biochemical, small molecule microarray, anti-His fluorescence, primary screen (AID 624139);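 note: probe protein is his-tagged human p50 processed subunit at 1 µg/ml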
Sequence (P19838 1-433 limits assumed): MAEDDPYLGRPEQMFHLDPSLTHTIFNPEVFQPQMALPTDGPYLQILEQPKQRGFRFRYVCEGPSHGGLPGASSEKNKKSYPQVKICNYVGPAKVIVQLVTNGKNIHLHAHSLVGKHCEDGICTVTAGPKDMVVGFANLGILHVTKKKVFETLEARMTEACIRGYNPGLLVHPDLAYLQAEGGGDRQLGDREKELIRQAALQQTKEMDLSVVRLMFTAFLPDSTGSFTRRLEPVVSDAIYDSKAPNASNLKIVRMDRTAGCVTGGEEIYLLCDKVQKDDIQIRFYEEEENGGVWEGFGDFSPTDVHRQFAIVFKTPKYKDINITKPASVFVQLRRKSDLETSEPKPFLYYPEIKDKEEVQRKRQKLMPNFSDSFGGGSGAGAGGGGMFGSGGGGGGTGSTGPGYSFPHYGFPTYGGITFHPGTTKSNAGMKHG

outcome, inactive:
O=C1O[C@@H](c2ccccc2)[C@@H](c2ccccc2)N2[C@@H](c3ccccc3OCCO)[C@]3(C(=O)Nc4ccc(C#CC5(O)CCCCCC5)cc43)[C@@H](C(=O)N3CCCCCCC3)[C@H]12
C[C@H](CO)N1C[C@H](C)[C@@H](CN(C)C(=O)C2CCCCC2)OCCCC[C@H](C)Oc2ccc(N(C)C)cc2C1=O
C[C@H]1CCCCO[C@H](CN(C)C(=O)CCC(F)(F)F)[C@@H](C)CN([C@@H](C)CO)C(=O)c2cc(NC(=O)Cc3ccccc3)ccc2O1
C/C(=C/CC[C@@H](CO)[C@H]1CC[C@@]2(C)[C@@H]3CC[C@H]4C(C)(C)[C@@H](O[C@@H]5O[C@H](CO)[C@@H](O)[C@H](O)[C@H]5O)C[C@H](O)[C@@]45C[C@@]35CC[C@]12C)CO
C[C@@H]1CN([C@H](C)CO)C(=O)Cc2cc(NC(=O)CCN3CCOCC3)ccc2O[C@H]1CN(C)Cc1ccncc1
S=C(NCc1ccco1)N1CCN(c2ncccn2)CC1
COC(=O)C1=C[C@@H](O)[C@@H](O)[C@H](O[C@@H]2O[C@H](CO)[C@@H](O)[C@H](O)[C@H]2OC(=O)/C=C/c2ccccc2)C1
C[C@@H]1CCCCO[C@H](CN(C)C(=O)Nc2ccccc2)[C@H](C)CN([C@@H](C)CO)C(=O)c2cc(N(C)C)ccc2O1
C[C@@H]1CCCCO[C@H](CN(C)C)[C@@H](C)CN([C@H](C)CO)C(=O)c2cc(N(C)C)ccc2O1
C[C@H](CO)N1C[C@H](C)[C@@H](CN(C)C)OCCCC[C@H](C)Oc2ccc(NC(=O)C3CCCCC3)cc2C1=O
C[C@H](CO)N1C[C@H](C)[C@H](CN(C)C(=O)CCC(F)(F)F)OCCCC[C@H](C)Oc2ccc(NS(C)(=O)=O)cc2C1=O
Cc1noc(C)c1S(=O)(=O)Nc1ccc2c(c1)C(=O)N([C@H](C)CO)C[C@H](C)[C@@H](CN(C)C(=O)CCC(F)(F)F)OCCCC[C@H](C)O2
CC(C)NC(=O)Nc1ccc2c(c1)C(=O)N([C@@H](C)CO)C[C@@H](C)[C@H](CN(C)C(=O)Cc1ccccc1)OCCCC[C@H](C)O2
Cc1ccc(N(C(C)C(=O)Nc2ccc(Br)cc2F)S(C)(=O)=O)cc1C (stereo not drawn)
COc1cccc(OC)c1C(=O)NC(=S)NCc1ccco1
COc1ccc(CN(C)C[C@H]2Oc3ccc(NC(=O)CCN4CCOCC4)cc3C(=O)N([C@@H](C)CO)C[C@H]2C)cc1
CC(C)NC(=O)N(C)C[C@H]1OCCCC[C@H](C)Oc2ccc(NC(=O)CCC(F)(F)F)cc2C(=O)N([C@H](C)CO)C[C@H]1C
C[C@H](CO)N1C[C@H](C)[C@@H](CN(C)CC2CC2)Oc2ccc(NC(=O)Nc3ccccc3)cc2CC1=O
C[C@H](CO)N1C[C@H](C)[C@@H](CN(C)C(=O)Nc2ccccc2)Oc2ccc(NC(=O)C3CC3)cc2CC1=O
COc1ccc(NC(=O)Nc2cccc3c2O[C@H](CN(C)S(=O)(=O)c2cccs2)[C@H](C)CN([C@@H](C)CO)C3=O)cc1
C[C@H](CO)N1C[C@H](C)[C@@H](CN(C)S(=O)(=O)c2cn(C)cn2)Oc2ccc(NS(=O)(=O)c3cn(C)cn3)cc2C1=O
Cc1ccc(N(C(=O)COc2ccccc2[N+](=O)[O-])C2C=CS(=O)(=O)C2)cc1 (stereo not drawn)
COc1ccc(S(=O)(=O)N(C)C[C@H]2Oc3ccc(NC(=O)CCC(F)(F)F)cc3CC(=O)N([C@H](C)CO)C[C@@H]2C)cc1
Cc1noc(C)c1S(=O)(=O)Nc1ccc2c(c1)C(=O)N([C@@H](C)CO)C[C@H](C)[C@@H](CN(C)C)OCCCC[C@@H](C)O2
COc1ccc(S(=O)(=O)N(C)C[C@@H]2Oc3ccc(NC(=O)Cc4cn(C)c5ccccc45)cc3C(=O)N([C@H](C)CO)C[C@H]2C)cc1
CC1(C)CC[C@@]2(C(=O)O)C(C1)C1=CCC3[C@@]4(C)CC[C@H](O)C(C)(C)C4CC[C@@]3(C)[C@]1(C)C[C@H]2O (stereo partly drawn)
COc1cc(/C=C/C(=O)NCCc2ccc(O)cc2)ccc1O
COc1ccccc1NC(=O)c1ccc(OCC(=O)O)cc1
C=C1CCCC(C)(C(=O)OC)C1CC/C(C)=C/CCC1=CC(=O)OC1 (stereo not drawn)
COc1ccc([Si](C)(C)[C@@H]2[C@@H](CCO)O[C@]3(C(=O)N(Cc4ccccc4)c4ccc(N5CCC5=O)cc43)[C@H]2C)cc1
Cc1ccc(C(=O)NCCNS(=O)(=O)c2ccccc2)cc1
C[C@@H]1CN([C@@H](C)CO)C(=O)c2cccc(NC(=O)c3nc4ccccc4s3)c2O[C@H]1CN(C)S(=O)(=O)c1cccs1
CCOC(=O)c1sc(NC(=S)Nc2ccc3c(c2)OCCO3)c(C(=O)OCC)c1C
O=C(Cn1c(-c2ccccn2)nc2ccccc21)NCCN1CCOCC1
C=C(CC/C=C(\C)C(=O)O)C1(O)CC=C(C)CC1 (stereo not drawn)
Cc1cc(C(=O)Nc2cccc3c2O[C@H](CN(C)C(=O)Nc2ccccc2)[C@@H](C)CN([C@H](C)CO)C3=O)n(C)n1
COc1ccc(S(=O)(=O)Nc2cccc3c2O[C@@H](CN(C)S(=O)(=O)c2ccc(F)cc2)[C@H](C)CN([C@H](C)CO)C3=O)cc1
C[C@@H]1CCCCO[C@@H](CN(C)Cc2ccncc2)[C@H](C)CN([C@@H](C)CO)C(=O)c2cc(NS(=O)(=O)c3ccccc3)ccc2O1
